GLD-1 TGE inh – GLD-1-TGE RNA interaction inhibition (C. elegans); Q17339; purified GLD-1 + fluorescein TGE RNA, fluorescence polarization; inhibition, % at 5.96 µM; 320,000 tested, 0.44% active; AID 2280;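 active means percent inhibition above a per-plate cutoff, the plate mean of test compounds plus 3 SD, cut at about 30% in these data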
E coli Lon inh – E. coli protease La inhibition | AID 602123 | P0A9M0 | 360,000 tested, 0.42% active | purified E. coli Lon protease, fluorescence polarization | inhibition, % at 7.94 µM; in the data active means inhibition above about 13%, passing the limit was not always enough
EBV gp42 inh – EBV gp42 inhibition; Q1HVG2; Fluorescence polarization binding assay, mP read-out; inhibition, % (tested at 21.74 µM); 220,000 tested, 0.42% active; AID 1085; in the data active means inhibition above about 50%
Bcl-xL primary – inhibitors of human Bcl-xL. inhibition, % at 10.9 µM. GST-Bcl-xL / FITC-Bim BH3 peptide fluorescence polarization. Q07817. 320,000 tested, 0.7% active;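 active means inhibition above the mean of all tested compounds plus 3 SD, cutoff set per campaign, cut at about 30% in these data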;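 further: inhibitors lower millipolarization by displacing the labeled peptide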
MEX-5 binding – C. elegans MEX-5 TCR-2 RNA binding activity | activity score (negative = inhibition of binding), % at 10 µM | 300,000 tested, 0.38% active | Q9XUB2 | MEX-5/FITC-TCR2 RNA binding, fluorescence polarization; active compounds read low;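 active means inhibition past about -25% in most replicates, and total fluorescence under double the plate's negative control median, limit read from the data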
Target sequence (Q9XUB2 whole entry, looked up): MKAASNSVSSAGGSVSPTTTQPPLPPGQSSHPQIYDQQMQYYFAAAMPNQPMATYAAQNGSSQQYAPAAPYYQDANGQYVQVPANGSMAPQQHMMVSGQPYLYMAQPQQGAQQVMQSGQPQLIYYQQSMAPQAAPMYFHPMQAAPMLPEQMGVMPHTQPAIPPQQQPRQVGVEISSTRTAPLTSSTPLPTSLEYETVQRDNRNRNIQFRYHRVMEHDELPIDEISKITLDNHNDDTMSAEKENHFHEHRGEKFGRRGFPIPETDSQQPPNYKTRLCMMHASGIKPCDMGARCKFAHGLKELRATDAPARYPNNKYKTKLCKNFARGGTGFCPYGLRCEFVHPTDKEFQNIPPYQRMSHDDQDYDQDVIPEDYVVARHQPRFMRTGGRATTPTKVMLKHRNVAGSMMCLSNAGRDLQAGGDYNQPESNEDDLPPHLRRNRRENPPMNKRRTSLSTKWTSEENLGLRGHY
GLD-1 TGE cf – confirmation of C. elegans GLD-1 TGE RNA binding inhibitors; shares compounds with GLD-1 TGE inh; GLD-1/FL-TGE RNA fluorescence polarization, biochemical; inhibition, % at 5.96 µM; 550 tested, 10% active;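 active means average inhibition across triplicates above the hit cutoff set in the primary screen, cut at about 32% in these data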
Numbers stand for hits. Hits are enriched below; roughly 1.3% of the tested compounds scored in any of these assays.

COc1ccc(CCn2c(=N)c(C(=O)NCc3ccco3)cc3c(=O)n4ccccc4nc32)cc1OC was read as E coli Lon inh inactive.
O=C(c1ccco1)N1CCN(S(=O)(=O)c2c(Cl)cccc2Cl)CC1 was read as GLD-1 TGE inh inactive, E coli Lon inh inactive, Bcl-xL primary inactive and MEX-5 binding inactive.
For CCOc1ccccc1N1C(=O)c2ccc(S(=O)(=O)c3ccc(C(=O)O)cc3)cc2C1=O the results were GLD-1 TGE inh inactive, E coli Lon inh inactive, Bcl-xL primary inactive and MEX-5 binding inactive.
O=C1NC[C@@H](CCCCN2C[C@H](Cc3ccc(O)cc3)N(CCC3CCCCC3)C(=O)C2=O)N(CC2CCCCC2)C1=O was read as E coli Lon inh inactive.
Cc1ccc(S(=O)(=O)N2CCOCC2)cc1C(=O)N1C(=O)c2cccc(N)c2C1=O was read as GLD-1 TGE inh 32, E coli Lon inh inactive, EBV gp42 inh inactive, Bcl-xL primary 30, MEX-5 binding inactive and GLD-1 TGE cf inactive.
Screening Cc1cc(S(=O)(=O)N2CCCC(N3CCOCC3)C2)c(C)cc1Cl (configuration not stated) returned GLD-1 TGE inh inactive, E coli Lon inh inactive, Bcl-xL primary inactive and MEX-5 binding inactive.
`COCCOC(=O)C1=C(C)NC(=O)NC1c1c(Cl)nc2ccccn2c1=O` (configuration not stated) gave GLD-1 TGE inh inactive, E coli Lon inh inactive, EBV gp42 inh inactive, Bcl-xL primary inactive and MEX-5 binding inactive.
For CCN(c1ccccc1)S(=O)(=O)c1ccc(Cl)c(NC(=O)CSc2n[nH]c(N)n2)c1 the results were GLD-1 TGE inh 39, E coli Lon inh inactive, EBV gp42 inh inactive, Bcl-xL primary inactive, MEX-5 binding inactive and GLD-1 TGE cf inactive.
For FC(F)(F)c1cccc(N2CCC(N=CN3CCCCCC3)=N2)c1 the results were GLD-1 TGE inh inactive, E coli Lon inh inactive, EBV gp42 inh inactive, Bcl-xL primary inactive and MEX-5 binding inactive.
For CCC1CCc2sc(C(=O)OCC(=O)N(CCOC)c3c(N)n(Cc4ccccc4)c(=O)[nH]c3=O)cc2C1 (configuration not stated) the results were GLD-1 TGE inh inactive, E coli Lon inh inactive, Bcl-xL primary inactive and MEX-5 binding inactive.
For CC(C)n1c(=O)[nH][nH]c1=S the results were GLD-1 TGE inh inactive, E coli Lon inh inactive, EBV gp42 inh inactive, Bcl-xL primary inactive and MEX-5 binding inactive.
CC(=O)Nc1cccc(C(=O)OCC(=O)N(c2ccccc2)C2CCS(=O)(=O)C2)c1 (configuration not stated) was read as E coli Lon inh inactive.
`COC(=O)c1c(C(=O)OC)c2cccc3cc(-c4ccccc4)c4ccc1c4n32` gave GLD-1 TGE inh 31, E coli Lon inh inactive, EBV gp42 inh inactive, Bcl-xL primary inactive, MEX-5 binding inactive and GLD-1 TGE cf inactive.
Screening Nc1cccc2c1C(=O)N(C(=O)c1cccc(S(=O)(=O)N3CCCCCC3)c1)C2=O returned GLD-1 TGE inh 38, E coli Lon inh inactive, EBV gp42 inh inactive, Bcl-xL primary inactive, MEX-5 binding inactive and GLD-1 TGE cf inactive.
`CC(=O)C[C@H](O)CC(=O)[C@@H]1OC(=O)CCCCCCc2ccccc21` gave GLD-1 TGE inh inactive, E coli Lon inh inactive and Bcl-xL primary inactive.
`O=C(Nc1ccc2c(c1)OCO2)c1cc(C2CCCN(C(=O)CCc3ccccc3)C2)on1` (configuration not stated) gave E coli Lon inh inactive.
CCn1c(COc2ccccc2)nnc1SCC(=O)CC(=O)Nc1ccccc1OC was read as GLD-1 TGE inh 35, E coli Lon inh inactive, EBV gp42 inh inactive, Bcl-xL primary inactive, MEX-5 binding inactive and GLD-1 TGE cf inactive.
Screening Clc1ccccc1/C=N/NC1=Nc2cccc3cccc1c23 returned GLD-1 TGE inh 48, E coli Lon inh inactive, EBV gp42 inh inactive, Bcl-xL primary inactive, MEX-5 binding inactive and GLD-1 TGE cf inactive.
COc1ccccc1C(=O)Nc1ccc(-c2nnn(CC(=O)N3CCN(C(=O)c4ccco4)CC3)n2)cc1 was read as GLD-1 TGE inh 51, E coli Lon inh inactive, EBV gp42 inh inactive, Bcl-xL primary inactive, MEX-5 binding inactive and GLD-1 TGE cf inactive.
`CCOC(=O)c1ccc2ncc(C(=O)OCC)c(NCc3ccco3)c2c1` gave GLD-1 TGE inh 39, E coli Lon inh inactive, EBV gp42 inh inactive, Bcl-xL primary 33, MEX-5 binding inactive and GLD-1 TGE cf inactive.
For CCOC(=O)CC(=O)CSc1nc2ccc(OC)cc2cc1C the results were GLD-1 TGE inh 34, E coli Lon inh inactive, EBV gp42 inh inactive, Bcl-xL primary 36, MEX-5 binding inactive and GLD-1 TGE cf inactive.
O=C(CC1N=C2c3ccccc3N=C(SCc3ccc(Cl)cc3)N2C1=O)NCc1ccco1 (configuration not stated) was read as GLD-1 TGE inh 39, E coli Lon inh inactive, EBV gp42 inh inactive, Bcl-xL primary inactive and GLD-1 TGE cf inactive.
COC(=O)c1cc2c(-c3ccccc3)cc3ccccn3c-2c1C(=O)OC was read as GLD-1 TGE inh 31, E coli Lon inh inactive, EBV gp42 inh 61, Bcl-xL primary 36, MEX-5 binding inactive and GLD-1 TGE cf inactive.
COc1ccc(/C=N/NC(=O)c2ccoc2C)cc1CN1CCN(c2ccc(F)cc2)CC1 was read as GLD-1 TGE inh inactive, E coli Lon inh inactive, Bcl-xL primary inactive and MEX-5 binding inactive.
`O=C([C@H]1O[C@@H](n2ccc(=O)[nH]c2=O)[C@H](O)[C@@H]1O)N1CCC(F)(F)CC1` gave E coli Lon inh inactive.
Screening CCN(CC)CCNC(C(=O)Nc1cc(C(F)(F)F)ccc1Cl)c1ccccc1 (configuration not stated) returned GLD-1 TGE inh 35, E coli Lon inh inactive, EBV gp42 inh inactive, Bcl-xL primary inactive, MEX-5 binding inactive and GLD-1 TGE cf inactive.
For OC[C@@H]1CN(Cc2ccccc2)C[C@H](n2cnc3c(NC4CCCC4)ncnc32)O1 the results were E coli Lon inh inactive.
`CC(C)(C)c1cc[n+](C2=C([O-])c3ccccc3C(=O)/C2=N\S(=O)(=O)c2ccccc2)cc1` gave GLD-1 TGE inh inactive, E coli Lon inh inactive, EBV gp42 inh inactive, Bcl-xL primary inactive and MEX-5 binding inactive.
COC(=O)CN1C(=O)N/C(=C/c2ccc(C)o2)C1=O was read as GLD-1 TGE inh 63, E coli Lon inh inactive, EBV gp42 inh inactive, Bcl-xL primary inactive, MEX-5 binding inactive and GLD-1 TGE cf inactive.
For Cc1ccc(/C=C2/NC(=O)N(Cc3ccccc3)C2=O)o1 the results were GLD-1 TGE inh 50, E coli Lon inh inactive, EBV gp42 inh inactive, Bcl-xL primary 38, MEX-5 binding inactive and GLD-1 TGE cf inactive.
Screening COc1ccc(N=Cc2nc(-c3ccco3)oc2O)cc1 returned GLD-1 TGE inh inactive, E coli Lon inh inactive, EBV gp42 inh inactive, Bcl-xL primary inactive and MEX-5 binding inactive.
Screening CCCCN(Cc1ccccc1)C(=O)C1CCC(=O)N(CCc2ccccn2)C1 (configuration not stated) returned GLD-1 TGE inh inactive, E coli Lon inh inactive, Bcl-xL primary inactive and MEX-5 binding inactive.
